Shown are actives, neighbours in structure and some others; about 8% of the full set was active somewhere.
LASV entry inh: inhibitors of Lassa virus binding or entry into cells. Lassa virus pseudotyped entry inhibition, cell-based qHTS. Potency, µM (series often up to 49.2 µM), for the others: top-dose activity change, negative = inhibition, most hits filed as inhibitors. actives 4.1% (n = 18,000)
Marburg entry: blocks Marburg virus binding or cell entry; Marburg virus pseudotype entry/binding inhibition, cell-based; actives 6.5% (n = 18,000); Potency, µM (top dose mostly 49.2 µM), for inactives: at the highest dose activity change, negative = inhibition, most hits filed as inhibitors; AID 720532
An asterisk follows results filed as active; ? = inconclusive; / = no result shown; ! = repeats disagree; [ ] = another dose, or the depositor's remark. The call rests on the fitted dose curve; tested in HEK293 cells. On the % scale 0 is the no-effect control and ±100 the full control effect; potency means the concentration at half of the fitted maximal effect.

SMILES	LASV entry inh	Marburg entry
COc1cc(C(CC2=CCCCC2)NC(=O)C(F)(F)F)cc(OC)c1OC (centres undefined)	-20.8%[8.59 µM]	0.9%[8.59 µM]
CCCCC(C)/C=C(C)/C=C(\C)C(=O)NC1=CC(O)(/C=C/C=C/C=C/C(=O)NC2=C(O)CCC2=O)C2OC2C1=O (centres undefined)	7.08µM*	3.16µM*
Cc1ccccc1Nc1oc(-c2ccccc2)nc1-c1ccc(C(F)(F)F)cc1	?	16.6%[8.59 µM]
O=C1N(CC2CC2)c2cccc(Br)c2[C@@]12O[C@H](COc1ccccc1)CC1=CCCC12 (some centres undefined)	-7.2%[8.59 µM]	?
CN1C[C@H](C(=O)N[C@]2(C)O[C@]3(O)[C@H]4CCCN4C(=O)[C@H](Cc4ccccc4)N3C2=O)C[C@H]2c3cccc4[nH]cc(c34)C[C@@H]21	1.8%[17.8 µM]	?
COc1ccc([C@H]2C[C@H](n3cc(C4CC4)nn3)[C@@H](O)CN2C(=O)c2cccs2)cc1	-6.8%	1.2%
COc1cc(NS(C)(=O)=O)ccc1Cc1c2ccccc2nc2ccccc12	?	2µM*
CC(C)NC[C@@H](O)COc1ccc(CC(N)=O)cc1	0.8%	-24.3%
C=C[C@@H](O)C[C@H]1C=C[C@@H]2C[C@H](C=C)OP(=O)(O1)O2	8.7%	1.7%
Cc1ccc2c(c1)Cc1c(C(=O)NC3CCCCC3)nn(-c3ccc(Cl)cc3Cl)c1-2	-8.1%	?
Cc1c(C2CCN(CCc3ccccc3)CC2)noc1-c1ccc(Cl)cc1	-11.9%	11.2µM*
Cc1noc(C)c1-c1nc(N2CCNCC2)c2ccccc2n1	4.7%	?
COc1cc(CN2CCOc3ccc(CN4CCC(Oc5cccnc5)CC4)cc3C2)ccc1F	-9.8%	?
C=C(C)C(O)C=Cc1ccc(C(F)(F)F)cc1 (centres undefined)	47.3%[8.59 µM]	?
COc1cc(Nc2nccc(Nc3ccc4c(C)[nH]nc4c3)n2)cc(OC)c1OC	?	9.96µM*
CC=CC(=O)C[C@H]1CC[C@@H](C)[C@@H](CCO)O1	0.0%[8.59 µM]	32.9%[8.59 µM]
CC(CN(C)C)CN1c2ccccc2Sc2ccc(C(F)(F)F)cc21 (centres undefined)	31.6µM*	10µM*
O=C(CCCN1CCC(n2c(=O)[nH]c3ccccc32)CC1)c1ccc(F)cc1	-18.5%[17.8 µM]	8.5%[17.8 µM]
COCc1cc(O)c(O)c(O)c1-c1c(COC)cc(O)c(O)c1O	-14.1%	7.94µM*
COc1ccc([C@]23Cc4cc(C#N)ccc4[C@H](O2)c2c(c4ccc(OC)cc4oc2=O)O3)cc1	27.4%[8.59 µM]	?
COC(=O)C1=C(C(=O)OC)[C@@H]2N(Cc3ccccc3)c3ccccc3[C@@]23C[C@@H](C(=O)OC)N(C(=O)Nc2ccccc2F)C3=N1	-20.0%[8.59 µM]	-13.0%[8.59 µM]
OCCOCCN1CCN(C(c2ccccc2)c2ccc(Cl)cc2)CC1 (centres undefined)	-16.9%	?
O=C(Oc1ccccc1)[C@H]1O[C@H]1c1ccccc1	/	34.4%[8.59 µM]
COC(=O)N[C@@H](c1ccccc1)C(C(=O)OC)C(=O)OC	-9.2%[8.59 µM]	45.5%[8.59 µM]
COc1ccc(COC(=O)NN=C2C[C@@H](O)[C@@H](O)[C@@H]3[C@H]4C(=O)N(C[C@@H]5CCCO5)C(=O)[C@@H]4CC[C@H]23)cc1	0.596µM*	?
SMILES	LASV entry inh	Marburg entry
CN(C)CCC=C1c2ccccc2C=Cc2ccccc21	31.6µM*!	11.2µM*
COC(=O)C1=C(C(=O)OC)[C@@H]2N(C)c3ccccc3[C@@]23CCC(=O)N(CC(C)C)C3=N1	0.9%[8.59 µM]	8.1%[8.59 µM]
COc1ccc2c(c1)[nH]c1c(C)nccc12	4.4%	22.4µM*
C(=Cc1nc(-c2ccccc2)oc1Nc1ccc2ccccc2c1)c1ccccc1	-15.9%[8.59 µM]	-0.9%[8.59 µM]
COc1cc(CCN)ccc1O	-1.4%	1.5%
O=S1(=O)N[C@@H](Cc2ccccc2)COc2c(Cl)cccc21	7.7%	3.8%
COC(=O)[C@]12CCC(C)(C)C[C@H]1[C@H]1C(=O)C=C3[C@@]4(C)C=C(C#N)C(=O)C(C)(C)[C@@H]4CC[C@@]3(C)[C@]1(C)CC2	3.55µM*	3.16µM*
CCCCC/C=C\C/C=C\C/C=C\C/C=C\CCCC(=O)Nc1ccc(O)cc1	31.6µM*	?
CN1CCN(CCc2ccc(Cl)c(Cl)c2)CC1	?	17.8µM*!
CC1(S(=O)(=O)O)CC(=O)c2ccccc2C1=O (centres undefined)	25.1µM*	14.1µM*
COc1cccc2c1C(=O)c1c(O)c3c(c(O)c1C2=O)C[C@@](O)(C(=O)CO)C[C@@H]3O[C@H]1C[C@H](N)[C@H](O[C@@H]2CCCCO2)[C@H](C)O1	1.12µM*	1.25µM*
CCCN(CCC)C1CCc2cccc(O)c2C1 (centres undefined)	31.6µM*	22.4µM*
COC(=O)C1=C(C)N(Cc2ccccc2)C(=NCCc2c[nH]c3ccccc23)NC1c1cccc(F)c1 (centres undefined)	/	-16.8%[8.59 µM]
CCCC=Cc1ccc(CN2C(C(C)C)C(=O)N(Cc3cn(CCC4OCCO4)nn3)CCS2(=O)=O)cc1 (centres undefined)	/	-25.2%
COc1ccc([C@H]2O[C@@H](c3ccc(OC)c(OC)c3)[C@H](C)[C@@H]2C)cc1OC	-5.3%	6.2%
COC(=O)CC=C[C@H](C)[C@@H](NC(=O)C(F)(F)F)c1ccccc1Br	-1.4%[8.59 µM]	-21.4%[8.59 µM]
CCN(CC)CCNC(=O)COc1ccc(OC)cc1	-3.5%	-23.3%
CC(=O)OC[C@H]1O[C@H](CCON=C[C@@H](C)[C@H](OCc2ccccc2)C(C)C)C=C[C@@H]1OC(C)=O	-11.2%[8.59 µM]	-2.4%[8.59 µM]
Clc1ccc(COC(Cn2ccnc2)c2ccc(Cl)cc2Cl)cc1 (centres undefined)	35.5µM*!	?
N#C/C(=C\c1ccc(O)c(O)c1)C(=O)NCCCNC(=O)/C(C#N)=C/c1ccc(O)c(O)c1	-21.1%	-30.5%
CC(C)C1C(=O)N(Cc2cn(CC3CCCCC3)nn2)CCS(=O)(=O)N1Cc1ccc(-c2ccc(Cl)nc2)cc1 (centres undefined)	11.4%	?
COc1ccc(OC)c(CN2CCCC(c3nc(C)ncc3-c3ccc(F)cc3)C2)c1 (centres undefined)	-21.5%	?
CC1=CC[C@@H](COc2ccccc2)O[C@@]2(C1)C(=O)Nc1cccc(Br)c12	40.7%[8.59 µM]	3.8%[8.59 µM]
CN(CCc1ccc(Cl)c(Cl)c1)CC(O)COc1ccc(NS(C)(=O)=O)cc1 (centres undefined)	3.1%	?
CC(=O)OC[C@H]1O[C@H](c2cc(C)cc(C)c2)C=C[C@H]1OC(C)=O	-27.1%[8.59 µM]	26.0%[8.59 µM]
SMILES	LASV entry inh	Marburg entry
CC(=O)Nc1ccc(C(=O)N2CCCC(c3nc(SCc4ccccn4)ncc3C)C2)cc1 (centres undefined)	-0.5%	-7.5%
CCC[C@H]1CN(c2ccccc2)C(=O)[C@H]1CC(=O)Nc1ccccc1	-21.7%	-15.0%
N=c1ccn2c(n1)OC1C(O)C(CO)OC12 (centres undefined)	?	0.708µM*
C(=C\c1ccccc1)/CN1CCN(CCOC(c2ccccc2)c2ccccc2)CC1	31.6µM*	8.91µM*
CCC(=O)O[C@](Cc1ccccc1)(c1ccccc1)[C@H](C)CN(C)C	-13.4%	28.2µM*
Cc1ccccc1CN1[C@H](C)[C@@H](c2ccccc2)Oc2c(Cl)cccc2S1(=O)=O	16.2%	17.8%
O=C1[C@H]2[C@@H]3[C@@H](O)[C@H](O)CC(=NOCc4ccccc4)[C@@H]3CC[C@H]2C(=O)N1Cc1ccc2c(c1)OCO2	8.5%[8.59 µM]	-17.5%[8.59 µM]
Cc1ccccc1C(OCCN(C)C)c1ccccc1 (centres undefined)	-24.3%	?
COC(=O)c1ccc(CN2CCC3(CCC(CNC(=O)c4ccccc4)O3)CC2)cc1 (centres undefined)	-8.8%	7.1%

Assay outcomes: PubChem BioAssay, National Center for Advancing Translational Sciences (NCATS)
